The values below come from PubChem BioAssay AID720517 (National Center for Advancing Translational Sciences (NCATS), 2013).

Molecules are shown by their SMILES. Inconclusive results are not listed. Where a call stands in place of a potency, no number is given. Activity calls are given as the source filed them. Calls follow the shape of the dose curve; as a rule, active = well fitted activation curve with a large enough effect; inconclusive = small, poorly fitted or top-dose-only effect; inactive = flat fitted curve, though single readings scatter.

The experiment can be described thus: qHTS for Inhibitors of Cell Surface uPA Generation: FP59 Counterscreen for Cherry-picked Compounds. The following applies: FP59 anthrax toxin cytotoxicity counterscreen, cells; series mostly up to 115 µM.
As for `COc1ccccc1N1CCN(CC(=O)c2c(C)[nH]c3ccccc23)CC1`, the Potency entry is “inactive”. In the case of `COc1cccc(NC(=O)c2nnn(CC(=O)Nc3cc(C)cc(C)c3)c2N)c1` it was “inactive”; in that of `CC(CCc1ccccc1)NC(=O)c1ccc(NC(=O)c2cccc(Br)c2)cc1` (stereo not drawn), “inactive”. For the compound `CC(=O)c1ccc2c(c1)c1ccccc1n2CC(C)C`, the Potency entry is “inactive”.

For `Cc1nc2ccccc2c2oc(C(=O)Nc3ccc4c(c3)OCCO4)cc12`, the Potency result was “inactive”. In the case of `CC(C)C(NC(=O)Cc1ccccc1)C(=O)N1CCN(c2cccc(Cl)c2)CC1` (stereo not drawn) it was “inactive”; in that of `COCCN(C(=O)CSc1nnc(-c2ccncc2)n1C)c1c(N)n(CC(C)C)c(=O)[nH]c1=O`, “inactive”; in that of `CCC(COC)NC(=O)CCc1nnc(Cc2c[nH]c3ccccc23)o1` (stereo not drawn), “inactive”. In the case of `COc1ccc(CCNC(=O)COC(=O)CNS(=O)(=O)c2ccc(SC)c([N+](=O)[O-])c2)cc1` it was “inactive”. The result for `Cc1ccccc1NC(=O)N1CCN(c2ncccn2)CC1` reads “inactive”; that for `COc1ccc(C(=O)N[C@H](C(=O)NCc2cccs2)C(C)C)cc1`, “inactive”; that for `CC(C)NCC1CCc2cc(CO)c([N+](=O)[O-])cc2N1` (stereo not drawn), “inactive”.

In the case of `CCOc1ccc(C(=O)NCC(=O)N2CCN(C/C=C/c3ccccc3)CC2)cc1OCC`, the Potency entry was “inactive”. The result for `Fc1cccc(Cl)c1CSc1ccc(-c2cccnc2)nn1` reads “inactive”; that for `Cc1ccc(C(O)(COC(=O)C(C)C)COC(=O)C(C)C)c(O)c1`, “inactive”. In the case of `Cc1nc(N2CCN(c3ccc(Cl)cc3)CC2)[nH]c(=O)c1C` it was “inactive”; in that of `Cc1ccsc1/C=C(\C#N)C(=O)NC1CCS(=O)(=O)C1` (stereo not drawn), “inactive”; in that of `CCOc1ccc(Cl)cc1/C=N/NC(=O)c1ccccc1`, “inactive”.
